Hits are enriched below; roughly 5.5% of the tested compounds scored in any of these assays.
Sfp inh = Sfp phosphopantetheinyl transferase inhibition; hit rate 3.5% among 310,000; Potency, µM, inactives show largest response in the series, negative = inhibition, usual class: inhibitors; Q9F4F7; Biochemical Sfp PPTase activity, qHTS;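 note: the enzyme is Sfp with the accession as filed and its product quenches rhodamine fluorescence; potency is the fitted concentration of half-maximal effect; 0% = enzyme reaction without inhibitor and -100% = no enzyme wells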
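With Hepes-Na pH 7.6 buffer containing 10 mM MgCl2, Sfp (15 nM) modified BHQ-2-YbbR (12.5 uM) using rhodamine-CoA (5 uM). Two reads 30 minutes apart at 525/598 nm yielded each well's rate.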
Coupling enz = counter-screen for Giardia aldolase inhibitors: coupling enzyme system; AID 2472; coupling enzyme system counterscreen, AmpLite Red fluorescence; hit rate 0.67% among 290,000; activity change, negative = inhibition, % at 58.2 µM, hits read low; in the data active = activity change below about -30%
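Final compound at 57.5 uM, incubated 10 min at RT with coupling enzyme reagent (glyceraldehyde-3-phosphate), then 20 min with substrate and AmpLite Red detection. Fluorescence read at 525/598 nm; tests interference with the coupling assay, not aldolase inhibition.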
ELG1 DNA repair = blocks ELG1-dependent DNA repair in HEK293T cells; HEK293T ELG1-luciferase reporter, luminescence, 16 h; DNA damage induced by 5-fluorouridine; Potency, µM (highest dose often 46.1 µM), without a hit: top-dose activity change, negative = inhibition, usual class: inhibitors; hit rate 2.3% among 330,000; AID 504467; note: potency is the fitted concentration of half-maximal effect; nearly all actives have a fitted effect of over 55% in size
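5-Fluorouridine DNA damage + compound/DMSO, 2,000 cells/well, 16 h, 37 °C/5% CO2. ONE-Glo, 30 min RT, luminescence. Readout = decrease in reporter signal.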
Giardia killer = kills Giardia lamblia; Giardia lamblia trophozoite viability; activity change, % at 7.66 µM, hits read low; hit rate 0.15% among 340,000; in the data active = activity change below about -80%; inconclusive = between about -30% and that limit;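 note: parasites exposed to compound for two days anaerobically before the ATP read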
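Giardia trophozoites, 100 cells per well, were exposed to compounds for 48 hrs at 37 deg C under anaerobic conditions; viability was then read as ATP content by bioluminescence after 15-30 min at room temperature.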
Numbers without * were called inactive. Unless noted, calls come from the whole dose curve; as a rule, active = well fitted curve in the direction sought with a large enough effect; inconclusive = small, poorly fitted or top-dose-only effect, or another doubt; inactive = no such curve, though single readings can be large; an effect the other way counts as inactive or inconclusive. Unless noted, % is set by controls: 0 for no effect and ±100 for the full control effect.

What do the screens show for `Oc1c(Cl)cc(Cl)cc1/C=N/c1nc(-c2ccc(Cl)cc2)cs1`?
Sfp inh: 23%; Coupling enz: -1; ELG1 DNA repair: 29%; Giardia killer: 4

What do the screens show for `Cc1ccc(-c2cc(C(=O)NCCc3ccccn3)c3ccccc3n2)c(C)c1`?
Sfp inh: 14%; Coupling enz: -2; ELG1 DNA repair: inconclusive; Giardia killer: 1

How did N#CC(C#N)=C1C=CC=CN1/C(=C\c1ccccc1Cl)C(=O)c1ccccc1 do in these assays?
Sfp inh: inconclusive; Coupling enz: -17; ELG1 DNA repair: inconclusive; Giardia killer: 14

How did COc1cc([N+](=O)[O-])cc(/C=C2/SC(=S)N(Cc3ccccc3)C2=O)c1O do in these assays?
Sfp inh: 40µM*; Coupling enz: 3; ELG1 DNA repair: inconclusive; Giardia killer: 2

What do the screens show for `O=C(NCc1ccccc1Cl)C1CCN(S(=O)(=O)N2CCCCCC2)CC1`?
Sfp inh: 16%; Coupling enz: 0; ELG1 DNA repair: 18µM*; Giardia killer: -13

What do the screens show for `C(=N\Nc1nc(N2CCOCC2)nc(N2CCOCC2)n1)/c1cccnc1`?
Sfp inh: 7%; Coupling enz: 0; ELG1 DNA repair: 1%; Giardia killer: 2

Results for COc1ccc(/C=N\NC(=O)c2ccc(F)cc2)cc1COc1cc(F)ccc1[N+](=O)[O-] ?
Sfp inh: -5%; Coupling enz: 5; ELG1 DNA repair: 21µM*; Giardia killer: -7

What do the screens show for `O=C(NCC1CCN(Cc2ccccc2F)CC1)C1CCCN(c2ncnc3c2nc2n3CCCCC2)C1` (stereo not given)?
Sfp inh: 6%; Coupling enz: 0; ELG1 DNA repair: 7.3µM*; Giardia killer: 17

What do the screens show for `NCCCNc1ccc(Br)cn1`?
Giardia killer: -18

How did CCC[C@@H](O)c1cc2cc(OC)c(OC)cc2c(=O)o1 do in these assays?
ELG1 DNA repair: 9%; Giardia killer: 4

How did O=[N+]([O-])c1ccc(O)c(Nc2c([N+](=O)[O-])ccc3nonc23)c1 do in these assays?
Sfp inh: -9%; Coupling enz: 6; ELG1 DNA repair: inconclusive; Giardia killer: inconclusive

What do the screens show for `COc1cccc(C(=O)N(Cc2nc(-c3ccc(C)cc3)no2)C(C)C)c1`?
Sfp inh: -2%; Coupling enz: 0; ELG1 DNA repair: 0%; Giardia killer: 2

How did O=C(NCC1CCCCC1)c1cc(S(=O)(=O)N2CCOCC2)ccc1F do in these assays?
ELG1 DNA repair: 7%; Giardia killer: 11

How did CSc1ccccc1NC(=O)COc1ccc(Cl)cc1C do in these assays?
Sfp inh: -1%; Coupling enz: -2; ELG1 DNA repair: inconclusive; Giardia killer: -16

What do the screens show for `Oc1ccc(NC(=S)N=Nc2c(O)[nH]c3ccc(Br)cc23)cc1`?
Sfp inh: -14%; Coupling enz: 3; ELG1 DNA repair: 16µM*; Giardia killer: 4

How did CCCCCCCCCCCCCCCC[N+](C)(C)CCN(Cc1ccc(OC)cc1)c1ncccn1 do in these assays?
Sfp inh: 14µM*; Coupling enz: -1; ELG1 DNA repair: inconclusive; Giardia killer: -10

Results for COc1ncc2nc(-c3cn(C)c4ccccc34)c(=O)n(C)c2n1 ?
Sfp inh: 15%; Coupling enz: 0

Results for Cc1cc(O)c(-c2cc(O)c(C)cc2O)cc1O ?
Sfp inh: 2.5µM*; Coupling enz: -50*; ELG1 DNA repair: -7%; Giardia killer: 6

What do the screens show for `Cc1nc(/C(=N/O)C(N)=O)cs1`?
Sfp inh: 56µM*; Coupling enz: 1; ELG1 DNA repair: -1%; Giardia killer: 13

How did NC(=O)c1ccc(N=Cc2c(O)ccc3ccccc23)cc1 do in these assays?
Giardia killer: -14

How did O=C(N/N=C/c1ccc(O)c(O)c1O)/C(=C/c1ccc([N+](=O)[O-])cc1)NC(=O)c1ccccc1 do in these assays?
Sfp inh: 45µM*; Coupling enz: -27; ELG1 DNA repair: inconclusive; Giardia killer: -6

What do the screens show for `CCC(=C(c1ccc(OC)cc1)c1ccc(OC)cc1)c1cn(CC(O)CN2CCN(C)CC2)c2ccccc12` (stereo not given)?
Sfp inh: 50µM*; Coupling enz: 0; ELG1 DNA repair: inconclusive; Giardia killer: 5

What do the screens show for `CN(c1ccccc1)S(=O)(=O)c1ccc(NC(=O)c2nc(S(C)(=O)=O)ncc2Cl)cc1`?
Sfp inh: 28µM*; ELG1 DNA repair: inconclusive; Giardia killer: -24

Results for CCOC(=O)C1=C(C)C(c2cccc(Oc3ccccc3)c2)NC(=S)N1 (stereo not given) ?
Sfp inh: -10%; Coupling enz: 3; ELG1 DNA repair: 26µM*; Giardia killer: 33

How did CNC(=S)NNc1nc(C)cc(C)n1 do in these assays?
Sfp inh: 2.5µM*; Coupling enz: 0; ELG1 DNA repair: 10%; Giardia killer: 1

Results for COc1cc(CNC(=O)c2cc(C(=O)NCc3cc(OC)cc(OC)c3)n(C)n2)cc(OC)c1 ?
ELG1 DNA repair: 21µM*; Giardia killer: 6

What do the screens show for `COc1cc(NC(=S)N2CCCCC2C)cc(OC)c1OC` (stereo not given)?
Sfp inh: 45µM*; Coupling enz: 4; ELG1 DNA repair: 24%; Giardia killer: 35

Results for CN1CCC2(CC1)N=C(c1ccc(F)cc1)C(=S)N2C(=O)c1ccccc1 ?
Sfp inh: 50µM*; Coupling enz: 1; ELG1 DNA repair: 21%; Giardia killer: 1

How did CN(CC(=O)N1CCN(c2ccccn2)CC1)S(=O)(=O)c1ccc2ccccc2c1 do in these assays?
Sfp inh: 5%; Coupling enz: 5; ELG1 DNA repair: 10µM*; Giardia killer: 1

How did CC1(C)Cc2c(c(N3CCOCC3)nc3sc(-c4ccc(C(=O)O)o4)c(N)c23)CO1 do in these assays?
Sfp inh: 45µM*; Coupling enz: -18; ELG1 DNA repair: 2.6µM*; Giardia killer: -3

Results for O=c1[nH]c(=S)[nH]c2scc(-c3ccc(Br)cc3)c12 ?
Giardia killer: -6

How did C[C@@H]1OC(OC2CC[C@@]3(C)C(CC[C@@]4(C)C3CC=C3C5CC(C)(C)CC[C@]5(C(=O)OC5OCC(O)[C@@H](O)[C@@H]5OC5O[C@@H](C)[C@H](O[C@H]6OC(CO)C(O)C(O)C6O)C(O)C5O)C(O)C[C@@]34C)C2(C)C)C(O)C(O)[C@H]1OC1OCC(O)C(O)[C@H]1O (stereo not given in full) do in these assays?
Sfp inh: 20%; Coupling enz: 0

How did COc1c(O)c(O)cc2c1oc1c3cc(C)ccc3oc(=O)c21 do in these assays?
Sfp inh: 79µM*; Coupling enz: 0

Results for CC(C)NC(=O)CSc1ccccc1C(=O)NNC(=O)Cn1ccc(C(F)(F)F)n1 ?
ELG1 DNA repair: 12%; Giardia killer: 11

What do the screens show for `CCCn1nc(C(=O)N2CCN(S(=O)(=O)c3ccc(C)c(C)c3)CC2)c2ccccc2c1=O`?
ELG1 DNA repair: 23µM*; Giardia killer: 23
